Only some compounds are listed: those with a hit (about 3.6% of all), similar ones and a draw of the others.
Bead autofluor – counter-screen for toxin protease inhibitors: compound fluorescence; compound autofluorescence counterscreen, microsphere flow cytometry; hits give high values; fluorescence intensity (no concentration beside the values); actives 3.1% (n = 360,000); in the data active = fluorescence intensity above about 16000; inconclusive = no clear call, values can overlap the other calls
BoNT-A LC inh2 – BoNT A light chain protease inhibition | multiplex microsphere protease substrate cleavage, flow cytometry | inhibition, % at 10 µM | actives 0.17% (n = 360,000) | AID 588499
BoNT F protease – inhibitors of Botulinum neurotoxin F light chain protease; Multiplex microsphere protease cleavage assay, flow cytometry; inhibition, % at 10 µM; actives 0.22% (n = 360,000); in the data active = inhibition above about 35%, passing the limit was not always enough; inconclusive = no clear call, values can overlap the other calls
Anthrax LF inh2 – inhibitors of Bacillus anthracis lethal factor protease; P15917; multiplex microsphere protease cleavage assay, LF; actives 0.12% (n = 360,000); inhibition, % at 10 µM; AID 588501
MazF activator – MazEF (E. coli) toxin RNase activation; P0AE70; FAM/BHQ RNA-DNA oligo cleavage fluorescence, 5 h; activation, % at 20 µM; actives 0.32% (n = 350,000); AID 504720; in the data active = activation above about 50%
Target sequence (P0AE70 whole entry, looked up): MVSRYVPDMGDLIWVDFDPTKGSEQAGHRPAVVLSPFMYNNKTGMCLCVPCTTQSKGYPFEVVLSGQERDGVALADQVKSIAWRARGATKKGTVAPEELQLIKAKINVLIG
Numbers stand for hits; 0 = inactive; ? = inconclusive; - = no result shown; + = active, no number. Cut-off read from the data, not from the text of the source, unless noted: active = inhibition above about 30%; inconclusive = no clear call, values can overlap the other calls; inactive = below that.

SMILES	Bead autofluor	BoNT-A LC inh2	BoNT F protease	Anthrax LF inh2	MazF activator
Clc1ccc(-c2nnsc2SCc2ccccc2)cc1	22947	0	0	0	0
CCCc1cc(=O)[nH]c(SCC(N)=O)n1	0	0	?	0	0
COCCn1c(SCC(=O)Nc2ccc3c(c2)OCCO3)nnc1-c1ccncc1	0	0	0	0	0
COc1ccc(-c2csc(C(O)c3ccc(F)c(OC)c3)n2)cn1 (stereo not given)	0	0	0	0	-
CCOc1ccc(N2CC(=O)SC2=S)cc1	0	0	0	0	0
COc1ccccc1NC(=O)c1nnn(CC(=O)Nc2ccccc2)c1N	0	0	0	0	0
COc1ccc(-c2ccc(SCC(=O)Nc3cc(C)on3)nn2)cc1OC	25486	0	0	0	0
COC(=O)c1ccc(OC(=O)C2CC(=O)N(c3cccc(C)c3)C2)cc1 (stereo not given)	16757	?	0	0	0
O=C(Nc1nncs1)C(Sc1ccccc1)c1ccccc1 (stereo not given)	0	0	0	0	0
O=C(/C=C/c1ccco1)N(c1ccccn1)c1ccccn1	0	0	0	0	0
CCOC(=O)c1c(C)c(C)n(Cc2ccc(OC)c(OC)c2)c1C	0	0	0	0	0
COC(=O)[C@]1(C)N[C@H](CN(C)S(=O)(=O)c2ccccc2)[C@@H]2C(=O)N(Cc3ccccc3)C(=O)[C@@H]21	0	0	0	0	0
O=C(CCNC(=O)c1ccc(Br)o1)NCc1ccccn1	24852	0	0	0	0
CCOC(=O)Cc1c(C)nc2c(-c3ccccc3)c(C)nn2c1C	0	0	0	0	0
CCCCNC(=S)NNC(=O)CCn1cc(C)cn1	0	0	0	0	0
O=C(CSc1nnc(-c2ccccc2)n1-c1ccccc1)c1ccc[nH]1	0	0	0	0	0
CC(C)(CNC(=O)c1cc2c(s1)CCCC2)N1CCOCC1	-	-	-	-	0
O=C(O)c1cc(-c2ccccc2)nc(-c2ccccc2)c1	0	0	0	0	0
Cc1ccc(NC(=O)CS(=O)CC(=O)NC(C)CCc2ccco2)cc1Cl (stereo not given)	23396	0	0	0	0
Cc1ccc(NC2Sc3ccccc3NC2=O)cc1Cl (stereo not given)	0	0	0	0	0
COc1ccc(C(=O)CN(C(=O)c2ccc(Cl)cc2)N2C(=O)C3CCCCC3C2=O)cc1 (stereo not given)	0	?	38	0	0
CCN(CC)S(=O)(=O)c1cccc(C(=O)NC(C)C(c2cccs2)N2CCCC2)c1 (stereo not given)	17341	0	0	0	0
CCC(CC)c1nnc(NC(=O)Cc2c[nH]c3ccccc23)s1	0	0	0	0	0
O=S(=O)(NC1CCN(S(=O)(=O)c2c(F)cccc2F)CC1)c1ccc2c(c1)OCCO2	0	0	0	0	0
CC(C)C(=O)Nc1ccc(Cc2ccc(NC(=O)C(C)C)c(O)c2)cc1O	16658	0	0	0	0
SMILES	Bead autofluor	BoNT-A LC inh2	BoNT F protease	Anthrax LF inh2	MazF activator
CCN(CC)C(=O)Oc1ccc2c(=O)c(-c3ccccc3)coc2c1	21592	0	0	0	0
Cn1nc(C(=O)NC2CCCCCC2)ccc1=O	22596	?	0	0	0
COc1cccc(-n2c(C)c3c(OC)cccc(=O)c3c2C)c1	0	0	0	0	0
CC1(Cc2ccc(OC(F)(F)F)cc2)C(=O)Nc2ccc(S(=O)(=O)NC3CCCCC3)cc21 (stereo not given)	0	0	0	0	-
COc1cc(C)c(CN2CCN(c3ccccc3)CC2)cc1C	17583	0	0	0	0
Cc1cccc(-c2nc(=S)c3c(n2Cc2ccco2)CCCC3)c1	22703	0	0	0	0
CC1CCN(C(=O)COC(=O)c2ccccc2NCCO)CC1	0	0	0	0	0
CCCCCc1nnc(NC(=O)C2CCCO2)s1 (stereo not given)	20636	0	0	0	0
O=C(Cc1c(C(=O)O)[nH]c2ccccc12)NCCN1CCN(c2ccccc2F)CC1	23477	?	0	0	0
O=C(/C=C/c1ccc(-c2ccccc2[N+](=O)[O-])o1)c1ccc(F)cc1	0	0	0	0	0
CC(CN1CCN(C)CC1)OC(=O)c1ccc(Cl)cc1 (stereo not given)	0	0	0	0	0
Cc1cc(C=C(C#N)C#N)ccc1N1CCCC1	0	50	0	0	0
Cc1ccc2c(c1)c1c3n2CCN(C(=O)CCl)C3CCC1 (stereo not given)	0	0	0	0	0
O=C(O)CSc1nc2ccc(Br)cc2[nH]1	0	0	0	0	0
COc1cccc(NC(=O)C2(C)CCN2C(=O)Cc2cccc3ccccc23)c1 (stereo not given)	0	0	0	0	-
COc1ccc(S(=O)(=O)NCc2ccncc2)cc1OC	23943	0	0	0	0
COc1ccc(-n2cc(C(=O)O)c3ccccc3c2=O)cc1	16517	0	0	0	0
ONC(=Nc1ccc(Cl)cc1)c1ccc(Cl)cc1	24126	0	0	0	0
CC(CN1C(C)CCCC1C)OC(=O)c1cccc(Br)c1 (stereo not given)	0	0	0	0	0
CC1(C(=O)Nc2cccnc2)Cc2c(-c3cccc(C(F)(F)F)c3)ccnc2O1 (stereo not given)	0	0	0	0	-
O=c1[nH]c(=S)[nH]c2c1C(c1ccc(Cl)cc1)OC(C1CCCCC1)C2 (stereo not given)	0	0	0	0	-
CCOC(=O)c1cnc(-n2nc(C)cc2C)nc1NC1CCCC1	0	0	?	0	0
O=C(Nc1c(-c2ccccc2)nc2ccccn12)c1cccc(F)c1	0	0	36	0	0
COc1ccc(CCN2C(=O)c3cccc4cccc(c34)C2=O)cc1OC	17334	0	0	0	0
O=P(Nc1ccccc1)(Nc1ccccc1)Oc1ccc(Cl)cc1	23234	0	0	0	0
SMILES	Bead autofluor	BoNT-A LC inh2	BoNT F protease	Anthrax LF inh2	MazF activator
Cc1ccc(C(=O)NCc2ccco2)cc1S(=O)(=O)Nc1cccc(Cl)c1	21942	?	0	0	0
CCCCC(=O)OCc1cn(-c2ccc(Cl)cc2)nn1	22405	0	0	0	0
Cc1ccc(CNc2ncccc2-c2nc3cc(Cl)ccc3o2)cc1	22598	0	0	0	0
COCCNC(=O)Cn1cc(/C=C2\C(=O)NC(=O)N(c3ccccc3F)C2=O)c2ccccc21	0	0	0	0	+
COc1cccc(-c2n[nH]c(=S)n2Cc2ccco2)c1OC	20736	0	0	0	0
C=C(C)CSc1nnc([C@@H](NC(=O)OC(C)(C)C)C(C)CC)o1 (stereo not given in full)	20796	?	0	0	0
O=[N+]([O-])c1cccc(NC(=S)N2CCOCC2)c1	0	0	0	0	0
CN(CC(=O)Nc1ccc(Cl)c(C(F)(F)F)c1)C(=O)C1CSC2(C)CCC(=O)N12 (stereo not given)	0	0	0	0	0
CCc1cccc(C)c1NC(=O)CCN1C(=O)NC(C)(C)C1=O	0	0	0	0	0
CC(=O)Nc1ccc(NC(=O)C(C)Sc2nc3ccccc3c(=O)n2CC2CCCO2)cc1 (stereo not given)	0	0	0	0	0
Cc1ccccc1S(=O)(=O)Cc1ccc(C(=O)NCCCN2CCCC2)o1	0	0	0	0	0
O=C(CNC(=O)c1ccco1)Nc1cccc(Cl)c1	0	0	0	0	0

Assay outcomes from PubChem BioAssay.
